Consider 41 molecules from PubChem BioAssay AID1259415 (National Center for Advancing Translational Sciences (NCATS), 2018).

In all, about 410,000 compounds went through this assay and about 18,000 (4.4%) were called active. Another 7% or so got no clear call; they are omitted. This is one part of a sample in which actives are shown more often than they occur. A number with no mark means an inactive call. No stated cut-off is given here; in the data, active means activity change below about -60%; inconclusive means no clear call, values can overlap the other calls; inactive means above about -39%.
On the % scale 0 is the no-effect control and ±100 the full control effect.

The nature of the experiment: qHTS Assay for inhibitors of the human cytomegalovirus (HCMV). The note with it: HFF cells, HCMV-luciferase reporter, 72 h; at 57.5 µM; active compounds read low. An excerpt: NCGC Assay Overview: Infection with human cytomegalovirus (HCMV) continues to pose significant threats for pregnant women and immunocompromised hosts. HCMV causes serious morbidity and mortality in transplant recipients, and congenital HCMV is the leading infectious cause of mental retardation and deafness in children. In the 1990s, the annual costs associated with the disease burden of congenital CMV were estimated at around $2 billion. A HCMV vaccine is not available yet and HCMV therapies result in intolerable side effects and emergence of drug resistant viruses. […] Towards this goal we have developed and characterized a luciferase HCMV reporter that was initially used in 96 well plates and then optimized to 1536-well plates for utilization in screening of the MLSMR collection, the NGCG diversity collection and the NCGC Pharmaceutical Collection of approved and investigational drugs.
NCGC Assay Protocol Summary:
This is a cell-based assay for HCMV inhibition in HFFs cells. The screening used 2 compound doses and the HCMV-luciferase at MOI of 1 PFU/cell. Cells were treated and infected with HCMV. At 72 h post infection cell lysates were collected and luciferase activity was determined using the Glomax-Multi + Detection System (Promega, Madison, WI). Data were normalized to the controls for basal activity (buffer only) and known HCMV inhibitors Salinmoycin.
1536-well assay protocol for the assay:
(1) Add 3 ul CMV/HFF cell culture. 1000 cells/well in DMEM nirmal media.
(2) Incubate 16 hr at 37C.
(3) Add 23 nl control compound, 10uM of Salinomycin.
(4) Add 23 nl compounds in DMSO solution.
(5) Add 3 ul CMV suspension. Final 1 puf/ul, Virus stock 2000pfu/ul
(6) Incubate 72 hrs at 37C.
(7) Add 4 ul OneGlo Luc Reagent.
(8) Incubate 5 min at room temperature.
In general terms: qHTS replaces the single test concentration by a dilution series.
For `NC(=O)c1ccc(N2CCCC2)nc1`, the activity change, negative = inhibition was 9.29%.

Consider `COc1ccccc1C(=O)Nn1c(-c2cccs2)nc2ccccc2c1=O`, for which the activity change, negative = inhibition is -71.7% (active).

In the case of `CCOc1ccccc1CNC(=O)C1CCCN(S(=O)(=O)c2ccc3c(ccn3C)c2)C1` (stereo unspecified), the activity change, negative = inhibition is -5.75%.

Turning to `Cc1ccc(NC2=NC(c3ccccc3)n3c(nc(C)cc3=O)N2)cc1` (stereo unspecified), the activity change, negative = inhibition was -12%.

Regarding `CCCN(CCC)CCNC(=O)c1ccc2c(c1)NC(=O)C(CS(=O)(=O)Cc1cccc(Br)c1)N2` (stereo unspecified), the activity change, negative = inhibition is -22.3%.

In the case of `Fc1ccc(OCc2nn3c(Cn4nnc5ccccc54)nnc3s2)cc1`, the activity change, negative = inhibition is -1.96%.

As to `CCOc1ccc(C(=O)NCC(=O)N2CCCCCCC2)cc1OCC`, the activity change, negative = inhibition is -11.3%.

Turning to `CC(C)(C)OC(=O)C[C@@H]1C/C=C\C[C@@H](CC(=O)N[C@H](CO)Cc2ccccc2)C(=O)NC[C@@H](c2ccccc2)OC1=O`, the activity change, negative = inhibition is -6.88%.

Turning to `Cc1ccc(C(=O)Nc2ccc(C(=O)O)cc2)cc1S(=O)(=O)Nc1ccccc1`, the activity change, negative = inhibition is 6.44%.

`COc1cccc(CNC(=O)Cn2ncn3c(cc4ccccc43)c2=O)c1`: the activity change, negative = inhibition was 44.2%.

As for `Cc1nc2ccc(S(=O)(=O)NC(C(=O)NCc3ccccc3Cl)C(C)C)cc2s1` (stereo unspecified), the activity change, negative = inhibition is -12.9%.

For `Cc1ccc(Cl)cc1N(C)C(=O)C1CCCN(c2ncnc3onc(-c4ccc(F)cc4)c23)C1` (stereo unspecified), the activity change, negative = inhibition is -73.3% (active).

Take `CCCCOc1ccc(CSC(=N)N)cc1[N+](=O)[O-]`: the activity change, negative = inhibition was -63.8% (active).

Regarding `COc1cc2ccccc2cc1C(=O)Nc1cccc(-c2nc3ccccc3o2)c1`, the activity change, negative = inhibition was -27.9%.

As to `Cc1cc(C)c(C)c(S(=O)(=O)N[C@@H](C)C(=O)OC(C)C(=O)NC(N)=O)c1C` (stereo partly specified), the activity change, negative = inhibition is -14.5%.

Take `Cn1cncc1-c1cc2cnc(Nc3ccc(OC(F)(F)F)cc3)cc2[nH]1`: the activity change, negative = inhibition was -21.4%.

Consider `Cc1ccc(S(=O)(=O)N2CCc3cc(C(=O)Nc4ccc(Cl)cc4C)ccc32)cc1`, for which the activity change, negative = inhibition is 0.154%.

Regarding `COc1ccc(Cn2c(=O)n(-c3ccccc3C)c(=O)c3c4c(sc32)CN(C(C)=O)CC4)cc1`, the activity change, negative = inhibition is 3.89%.

Consider `CC(=O)c1ccc(S(=O)(=O)N2CCN(c3nc4c(C)c(C)ccc4cc3C#N)CC2)cc1`, for which the activity change, negative = inhibition is -87.3% (active).

As to `Cc1ccc(C)c2sc(NC(=O)c3ccc(S(=O)(=O)N4CCCC4)cc3)nc12`, the activity change, negative = inhibition is 37.4%.

As to `CC(=O)c1ccc(N2CCN(S(=O)(=O)c3ccc4c(c3)CC(=O)N4C)CC2)cc1`, the activity change, negative = inhibition is -36.7%.

On to `CCC(=O)N1CCc2cc(Br)cc(S(=O)(=O)NCc3ccc(Cl)cc3)c21`, for which the activity change, negative = inhibition was -9.15%.

As to `COC(=O)c1cc(NC(=O)c2nn(C)c(=O)c3ccccc23)cc(C(=O)OC)c1`, the activity change, negative = inhibition was -10.5%.

With `CCSc1nnc(NC(=O)c2cc(=O)c3cc(C)c(C)cc3o2)s1`, the activity change, negative = inhibition is 1.6%.

As to `Cc1cc(F)ccc1NS(=O)(=O)c1ccc(-n2cccn2)cc1`, the activity change, negative = inhibition is -27.3%.

With `CCC(=O)N1CCc2cc(Br)cc(S(=O)(=O)CCC(=O)N3CCN(c4ccc(F)cc4)CC3)c21`, the activity change, negative = inhibition was 25.8%.

On to `COC(=O)CC(=O)N1CCN(c2ccc(Cl)c(Cl)c2)CC1`, for which the activity change, negative = inhibition is -31.5%.

In the case of `COc1ccc(S(=O)(=O)N2CCN(C(=S)NCC3CCCO3)CC2)cc1OC` (stereo unspecified), the activity change, negative = inhibition was 4.06%.

Consider `S=C(NCC1CCCO1)N1CCN(c2ccc(Cl)c(Cl)c2)CC1` (stereo unspecified), for which the activity change, negative = inhibition is -86.4% (active).

For `CCOc1ccccc1NC(=O)Cn1c(=O)n(Cc2ccco2)c(=O)c2sc3ccccc3c21`, the activity change, negative = inhibition is 30.3%.

For the molecule `COc1ccc(CNC(=O)Cn2nnc(-c3ccccc3F)n2)cc1`, the activity change, negative = inhibition is -0.694%.

Turning to `Cc1cc(NC(=O)CC(C)C)cc(-c2nc3ncccc3o2)c1O`, the activity change, negative = inhibition is 5.83%.

Consider `O=C(COC(=O)CN1C(=O)C2CCCCC2C1=O)Nc1ccc(F)c(F)c1F` (stereo unspecified), for which the activity change, negative = inhibition was -3.46%.

Take `CC1=CC(C)(C)Nc2ccc(OC(=O)CN3C(=O)C4CCCCC4C3=O)cc21` (stereo unspecified): the activity change, negative = inhibition is -63% (active).

On to `COc1ccc(C(=O)COC(=O)CN2C(=O)C3CC=CCC3C2=O)c(OC)c1` (stereo unspecified), for which the activity change, negative = inhibition was -5.28%.

`CCOc1ccc(C(=O)c2cn(Cc3ccccc3OC)c3ccc(F)cc3c2=O)cc1`: the activity change, negative = inhibition is -39%.

On to `CC(C)(C)c1cc[n+](-c2[nH]c(=O)sc2/C=N/N=C(\[O-])c2ccccc2)cc1`, for which the activity change, negative = inhibition is -35.8%.

As for `CCOc1ccc(S(=O)(=O)c2cn(Cc3ccc(OC)cc3)c3ccc(F)cc3c2=O)cc1`, the activity change, negative = inhibition was 5.49%.

With `COc1ccc(Sc2ccc(NC(=O)c3cccc(Cl)c3)cc2C#N)cc1`, the activity change, negative = inhibition was -22.8%.

As for `COc1cc(OC)cc(C(=O)Nc2c(C(=O)Nc3ccc(F)cc3)oc3ccccc23)c1`, the activity change, negative = inhibition is -7.35%.

On to `Cc1cc(Nc2cccc(C(F)(F)F)c2)nc2ccc(NC(=O)c3ccc(=O)[nH]c3)cc12`, for which the activity change, negative = inhibition was -15.4%.
